The record followed here is PubChem BioAssay (EPA / NIEHS).

Results filed as inconclusive are left out. Active and inactive are the calls of the source. How the source made its calls: active means hit-call score of the fitted dose curve at least 0.9, where 1 is the maximum; inconclusive means response in the unintended direction; inactive means score below 0.9.

Chain of human Neurokinin, NK2 Receptor, TACR2 (gene 6865) (P21452 whole entry, looked up): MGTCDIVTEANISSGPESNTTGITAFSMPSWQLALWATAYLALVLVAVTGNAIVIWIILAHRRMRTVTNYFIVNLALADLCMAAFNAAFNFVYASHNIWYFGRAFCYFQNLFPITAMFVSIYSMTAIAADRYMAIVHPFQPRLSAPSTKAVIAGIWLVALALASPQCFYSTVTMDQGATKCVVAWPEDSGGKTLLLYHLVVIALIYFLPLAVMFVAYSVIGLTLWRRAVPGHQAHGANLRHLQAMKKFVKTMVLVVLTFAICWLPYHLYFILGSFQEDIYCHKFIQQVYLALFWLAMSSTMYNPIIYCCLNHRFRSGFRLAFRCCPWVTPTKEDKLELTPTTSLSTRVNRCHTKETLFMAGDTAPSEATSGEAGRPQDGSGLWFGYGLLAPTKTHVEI

For the experiment, the target named is human Neurokinin, NK2 Receptor, TACR2 (gene 6865) (UniProt P21452). Nature of the experiment: NVS_GPCR_hNK2: NovaScreen (NVS) G Protein-Coupled Receptor Assay for human Neurokinin, NK2 Receptor (AID 2283278).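 Further: actives reduce bound radioligand signal relative to DMSO baseline.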 The procedure, abridged:
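CHO-derived membrane protein, radioligand displacement, filter scintillation read at 4 h post-dose. Single-point 25 uM in duplicate, then concentration series for actives; DMSO as negative control.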
Consider `CCCCCCCCCCCCc1ccccc1S(=O)(=O)O`, for which the AC50 was 38 µM (active).

As to `Oc1cc2ccccc2c2ccccc12`, the molecule was classed as inactive.

With `Cc1oc(-c2ccccc2)nc1CCOc1ccc(C[C@H](Nc2ccccc2C(=O)c2ccccc2)C(=O)O)cc1`, the outcome was inactive.

Take `CCCOc1sc(C(=O)N2CCC(c3cc(CN)ccc3F)CC2)c(C)c1Br`: the AC50 is 7.85 µM (active).

As to `CCCCCCCCCCCCCC[N+](C)(C)C`, the AC50 is 4.81 µM (active).

Consider `C#C[C@]1(O)CC[C@H]2[C@@H]3CCC4=CC(=O)CC[C@@H]4[C@H]3CC[C@@]21C`, for which the result was inactive.

For the molecule `CN1CCN(c2ccccc2/C=C2\SCCN(c3ccc(Cl)c(Cl)c3)C2=O)CC1`, the AC50 was 6.97 µM (active).

On to `Cc1cc(CCN2CCN(c3nsc4ccccc34)CC2)cc2c1NC(=O)CC2(C)C`, for which the AC50 is 5.07 µM (active).

Regarding `Nc1cccc2c(N)cccc12`, the outcome was inactive.

On to `CC(=O)NC1(c2cccc(F)c2)CCN(CC[C@@]2(c3ccc(Cl)c(Cl)c3)CN(c3ccccc3)C(=O)CO2)CC1`, for which the AC50 was 0.00268 µM (active).

As for `NC(=O)N(O)[C@@H]1C=C[C@H](Oc2cccc(Oc3ccc(F)cc3)c2)C1`, the outcome was inactive.

Consider `O=C(OCCOCCOC(=O)c1ccccc1)c1ccccc1`, for which the result was inactive.
